This is one part of a sample in which hits are shown more often than they occur.
Pf Dd2 growth: blocks in vitro growth of P. falciparum Dd2; P. falciparum Dd2 growth, SYBR Green, 72 h; Potency, µM (series often up to 28.9 µM), for inactives: top-dose activity, negative = inhibition, most hits filed as inhibitors; 4.3% of 120,000 active; AID 1347417; active = well fitted inhibition curve with a large enough effect;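 note: plate controls were DMSO vehicle for no effect and reference drug for full effect; nearly all actives have a fitted effect of over 65% in size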
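Infected erythrocytes (Dd2, 0.3% parasitemia, 2.5% hematocrit final) are added to compound in RPMI-1640/Albumax II medium, grown 72 h at 37C in low oxygen, then lysed with saponin/Triton-X containing SYBR Green and read by fluorescence.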
Numbers without * were called inactive; i = inactive; [ ] = remark or other dose. Potency is the fitted concentration of half-maximal effect.

SMILES | Pf Dd2 growth
CCc1nnc2ccc(NCc3ccc(F)cc3)nn12 | 7.1µM*
O=C(CC[C@@H]1CNC(=O)[C@@H]2C[C@H](NC(=O)c3cccc(F)c3)CN12)NC1CC1 | -33%[44.1 µM]
CC(C)Cc1ccc(CN2CCC3(Cc4ccccc4CNC3=O)C2)cc1 (stereo unspecified) | 13µM*
CC1Oc2ccc(NC(=O)Cc3cccs3)cc2CN(Cc2ccc(Cl)cc2)C1=O (stereo unspecified) | i
Cc1cccc(-c2nc(SCCCOc3ccc(Cl)c(C)c3)n3[nH]c(=O)cc3n2)c1 | i
CCc1ccccc1S(=O)(=O)N1CCCC(Cn2c(C3CC3)nc3cccnc32)C1 (stereo unspecified) | i
CCN(CC)C(=O)CC[C@H]1CNC(=O)[C@@H]2[C@@H](CCN2Cc2csnn2)N1C | 3%[44.1 µM]
Cc1nc(C)c(C(=O)N2CCC3(CC2)CC(N2CCOCC2)CCO3)s1 (stereo unspecified) | 39%
Cc1cc(CN2C[C@H](NC(=O)CNS(C)(=O)=O)[C@@H](C3CC3)C2)on1 | -12%
COc1ccnc(N2CC[C@H](c3nnc(-c4ccc(N(C)C)cc4)o3)C2)n1 | i
C=C[C@H]1CN2CC[C@H]1C[C@@H]2CNC(=O)c1ccc2c(c1)OCO2 | -4%[44.1 µM]
CNc1nc2c(s1)C(c1cccc(F)c1)CC(=O)N2 (stereo unspecified) | -13%
COc1ccc(OC)c(S(=O)(=O)NC[C@H]2C[C@@H]3CCN2C[C@@H]3c2cc(-c3ccco3)nc(C)n2)c1 | i
COc1ccc(-c2nc3c(c(=O)[nH]2)CCN(C(=O)Nc2cc(F)cc(F)c2)C3)cc1 | i
COc1cccc(O)c1C(=O)NC1CC(c2nnc(Cn3cccn3)n2C)C1 (stereo unspecified) | -9%
Cc1c(Cl)cccc1NC(=O)N(C)CC1CCOCC1 | -8%
COc1ccc(NC(=O)Nc2ccc(C)n(CC(=O)Nc3cccc(C)c3)c2=O)cc1 | -16%
NC(=O)[C@H](CC1CCCCC1)NC(=O)[C@@H]1CN(C(=O)Nc2ccccc2)CCN1C(=O)C1CCNCC1 | 8%
CNC(=O)c1ccc(CSc2nc3cccnc3n2Cc2cccc(F)c2)cc1 | -21%
Cc1ccc(-n2c(C3CCN(C(=O)c4ccc5ccccc5n4)CC3)n[nH]c2=O)cc1 | -8%
O=C(N[C@@H]1CCN(C(=O)CSc2ccccn2)C[C@H]1O)c1ccncc1 | -10%
COc1ccc(CN2C=C(C(=O)OCc3noc(-c4ccccc4F)n3)C(C)=NS2(=O)=O)cc1 | -18%
CCC(Sc1nc2c(sc3ccccc32)c(=O)n1CCc1ccc(OC)c(OC)c1)C(=O)N(CC)CC (stereo unspecified) | 4µM*
CCOCCCNC(=O)N1CC(Oc2cccc(-c3nc(C)no3)c2)C1 | 5%[5.79 µM]
Cc1ccccc1CN1C(=O)c2ccccc2S(=O)c2ccc(C(=O)N3CCOCC3)cc21 (stereo unspecified) | i
SMILES | Pf Dd2 growth
COc1ccc(NC(=O)OC[C@H]2C[C@@H]3CCN2C[C@@H]3c2cc(C3CCCC3)nc(-c3ccncc3)n2)cc1 | 1.8µM*
CC(C)c1ccc(CC(=O)N2CCCc3ncc(C(=O)Nc4cccnc4)cc32)cc1 | 0.63µM*
CCOCc1nc(C2CCCN(C(=O)c3ccccn3)C2)no1 (stereo unspecified) | 57%
CC(=O)Nc1ccc(S(=O)(=O)NC[C@H]2C[C@@H]3CCN2C[C@@H]3c2cc(-c3ccco3)nc(C)n2)cc1 | i
CC(C)c1ccc(NC(=O)OC[C@H]2C[C@@H]3CCN2C[C@@H]3c2cc(C3CCCCC3)nn2C)cc1 | -23%
c1ccc2[nH]c(C3CCC(Cn4cc(-c5cncnc5)nn4)CC3)nc2c1 (stereo unspecified) | -2%
OCC1(CN2CCCC2)CCN(C/C=C/c2ccccc2)CC1 | 7.1µM*
COc1ccc(NC(=O)CCC2CCCN(C(=O)c3ccccc3SC)C2)cc1Cl (stereo unspecified) | i
Cc1cc2nc3n(c(=O)c2n1CC(=O)Nc1ccccc1)CCCCC3 | i
CCN(CC)C[C@H]1CN2CC[C@H]1C[C@@H]2CNS(=O)(=O)c1ccccc1 | i
COc1cc2c(cc1CCc1ccccc1)N([S+](=O)([O-])c1ccc3c(c1)CCO3)CC21CCN(C(C)=O)CC1 | 10µM*
CCCS(=O)(=O)N1CCC(N2CCCC(C(=O)N3CCOCC3)C2)CC1 (stereo unspecified) | 0%
CC1=C[C@@H](CO)[C@H](C(C)C)C[C@H]1CC(=O)N1CCN(c2ccccn2)CC1 | i
Cc1cc(C)c(NC(=O)Cn2nc3n(c2=O)CCCC3)c(C)c1 | i
CC(C)c1noc(-c2cn(C3CCCN(C(=O)c4cccc(F)c4)C3)nn2)n1 (stereo unspecified) | -9%
O=C1CO[C@H]2CN(C3CCC3)C[C@H]2N1c1ccccc1 | -12%[44.1 µM]
CC(C)Cn1nc2n(c1=O)CCN(S(=O)(=O)c1ccc(C(C)(C)C)cc1)CC2 | 11µM*
Cc1nc(-c2ccco2)cc([C@H]2CN3CC[C@H]2C[C@@H]3CNC2CCOCC2)n1 | 11µM*
Cc1ccc(NC(=O)CN2C(=O)NC3(CCOCC3)C2=O)cc1C | 21%
CCCC1=Nc2cc(C(=O)NCCCN(CC)CC)ccc2Sc2ccccc21 | -8%
CCCNC(=O)C1COC2(CCN(C(=O)c3ccc(OC)cc3)CC2)N1C(=O)c1ccc(OC)cc1 (stereo unspecified) | -4%
COc1cccc2c1OCCCN(Cc1nnc(-c3ccccc3)o1)C2 | -11%
O=C(NCc1ccccc1F)c1ccc(CSc2nc3cccnc3n2Cc2ccccc2)cc1 | -16%
CN(C)C(=O)N(C)Cc1cccc(C(F)(F)F)c1 | 3%[44.1 µM]
CC(C)c1nnc(NC(=O)C2CC(=O)N(c3n[nH]c4cc(Br)ccc34)C2)s1 (stereo unspecified) | -5%
SMILES | Pf Dd2 growth
CCCn1cc(CNC(=O)c2cc3c(s2)CCC(C)C3)cn1 (stereo unspecified) | -24%
Cc1ccc(C)c(CN2C(=O)c3ccccc3Sc3ccc(C(=O)NCc4ccco4)cc32)c1 | 11µM*
COc1ccc(S(=O)(=O)NC[C@H]2C[C@@H]3CCN2C[C@@H]3CN2CCc3ccccc32)cc1 | 11µM*
Cc1nn(-c2ccc(F)cc2)c(Oc2ccc(F)cc2F)c1CCC(=O)N1CCCC1 | -8%
CC(=O)Nc1ccc(CN2CCC3(CC2)NC(=O)c2ccccc2O3)cc1 | i
Cc1ccc(CCNC(=O)c2cc(Nc3ccc(C)c(C)c3)nc3ccccc23)cc1 | -2%
O=C1COc2ccc(-c3ccc4c(c3)OCO4)nc2CN1Cc1ccc(F)cc1 | -13%[44.1 µM]
CCc1ccc(NC(=O)COc2ccc(-c3nnc4n3CCCC4)cc2)cc1 | 4µM*
Cc1ncoc1C(=O)NCCc1ncc(C)n1CC1CC1 | -5%
Cn1nc(-c2ccc3ccccc3c2)cc1[C@H]1CN2CC[C@H]1C[C@@H]2COC(=O)Nc1cccc(C(F)(F)F)c1 | 21%
COc1cc(NC(=O)NC[C@H]2O[C@@H](CO)[C@@H](O)[C@H]2N2CCN(c3ccccc3)CC2)cc(OC)c1 | i
CC(C)NC(=O)c1ccccc1OCC1CCCN(C(=O)C2CCOCC2)C1 (stereo unspecified) | -12%
O=C(NC[C@H]1COCc2nc3ccccc3n21)c1cccnc1 | -18%[44.1 µM]
CC(C)NC(=O)c1cnc2c(c1)N(C(=O)Cc1ccc(C(C)C)cc1)CCC2 | i
COc1ccc(C(=O)N[C@@H]2CCC[C@@H]2C(=O)N2CCN(c3cc(C)ccc3C)CC2)cn1 | 10µM*
CCOC(=O)C1CCCN(c2c(C(=O)c3ccc(OCC)cc3)cnc3ccccc23)C1 (stereo unspecified) | i
COc1ccc(Cn2c(SCc3ccc(C(=O)NCCc4ccccc4)cc3)nc3cccnc32)cc1 | 13µM*
CCc1ccccc1N(C)C(=O)Nc1cn(CC(C)C)c(=O)c2ccccc12 | 8.9µM*

Screening results as filed in PubChem BioAssay.
